# Laboratory results: PubChem BioAssay (Tox21)
# Records with an inconclusive call do not appear. A number with no mark means an inactive call. Active and inactive are the calls of the source. The call rests on the fitted dose curve; in most records, active means well fitted inhibition curve with a large enough effect in the repeat runs; inconclusive means weak or mixed curves; inactive means no such curve, though single readings can be large or run the other way.
# Target: Cytochrome P450 2D6 (Homo sapiens) (UniProt P10635)
# Assay: Cytochrome P450 Family 2 Subfamily D Member 6 (CYP2D6) small molecule antagonists: luciferase reporter qHTS assay (AID 1671196); further: nearly all actives have a fitted effect of over 50% in size
# Settings: P450-Glo CYP2D6 enzyme assay, luciferin luminescence, 1 h; series mostly up to 115 µM; activity change, negative = inhibition: at the top concentration
# Procedure, shortened: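 Chemicals tested for interference with CYP2D6 activity; proluciferin substrate, NADPH regeneration, 1 h at room temperature, luminescent detection.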
# On the % scale 0 is the no-effect control and ±100 the full control effect; potency means the concentration at half of the fitted maximal effect.
# Chain of Cytochrome P450 2D6 (Homo sapiens) (P10635 whole entry, looked up): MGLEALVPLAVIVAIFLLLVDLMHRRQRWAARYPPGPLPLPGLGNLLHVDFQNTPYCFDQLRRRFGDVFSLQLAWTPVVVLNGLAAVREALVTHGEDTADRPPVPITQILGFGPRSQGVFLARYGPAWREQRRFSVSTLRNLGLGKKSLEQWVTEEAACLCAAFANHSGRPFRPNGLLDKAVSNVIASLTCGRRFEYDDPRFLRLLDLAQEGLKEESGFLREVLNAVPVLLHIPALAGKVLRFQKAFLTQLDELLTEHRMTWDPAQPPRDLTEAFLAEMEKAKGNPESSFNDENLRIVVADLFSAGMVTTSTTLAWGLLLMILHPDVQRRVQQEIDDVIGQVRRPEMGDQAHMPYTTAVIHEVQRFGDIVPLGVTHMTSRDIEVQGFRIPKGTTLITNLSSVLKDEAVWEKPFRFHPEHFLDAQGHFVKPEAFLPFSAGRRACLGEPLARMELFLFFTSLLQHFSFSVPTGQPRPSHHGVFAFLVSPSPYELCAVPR
Structure (SMILES),"activity change, negative = inhibition",Potency
Cc1cccc2c1ccc1ccccc12,-9.45%,
Cc1ccc2n[nH]nc2c1,-8.37%,
CC(C=O)c1ccccc1 (stereo not given),-0.0915%,
CCc1cccc(C)c1N(C(=O)CS(=O)(=O)O)C(C)COC (stereo not given),-5.71%,
O=C(CCCCCCCCc1cccnc1)N1CCC(C=C(c2ccccc2)c2ccccc2)CC1,-7.84%,
O=C1c2ccccc2C(=O)c2c(Cl)cccc21,-11.7% [at 53 µM],
C=CC(=O)OCC(Br)CBr (stereo not given),-8.38%,
O=C1OCc2ccccc21,-17.5%,
Oc1cccc2c(O)cccc12,,39.9 µM (active)
CCN(CC)c1ccc(C=O)c(O)c1,-21.2%,
Cc1ccc(C=O)cc1,-7.09% [at 53 µM],
COCCC(=O)OC,-14.8%,
Nc1cc([N+](=O)[O-])ccc1Cl,-25.1%,
CC/C=C(\C)C=O,0.5%,
Cc1ccc(N=Nc2c(O)ccc3ccccc23)c(C)c1,,17.4 µM (active)
CCOC=C(C(=O)OCC)C(=O)OCC,-0.235%,
O=C(Cl)c1ccc(Cl)cc1Cl,-24.5%,
Nc1ccc(F)c([N+](=O)[O-])c1,-1.46%,
N#Cc1nc(Cl)c(Cl)c(Cl)c1Cl,-31.4%,
Oc1ccc2c(c1)CCC2,-6.31%,

Structure (SMILES),"activity change, negative = inhibition",Potency
c1ccc(-c2nc3ccccc3[nH]2)cc1,,31.7 µM (active)
CCCCCCCCc1ccc(Nc2ccc(CCCCCCCC)cc2)cc1,0.634% [at 53 µM],
Cc1cc(C)c(O)c(C(C)(C)C)c1,-17.5%,
CC1=CC[C@@H](C(C)(C)O)CC1,-0.198%,
CC(c1cc(C(C)(C)C)cc(C(C)(C)C)c1O)c1cc(C(C)(C)C)cc(C(C)(C)C)c1O,-9.76%,
Cc1ccc(C2OC[C@@H]3OC(c4ccc(C)cc4)O[C@H]([C@H](O)CO)[C@@H]3O2)cc1 (stereo not given in full),1.4%,
Cc1cccc(C)c1C,1.02%,
CC(CC(C)(C)C)CC(C)(C)CC(C)(C)C (stereo not given),-0.29% [at 53 µM],
Brc1cc(Br)cc(Br)c1,-0.688%,
CCOc1nc(F)cc2nc(S(=O)(=O)Nc3c(Cl)cccc3C(=O)OC)nn12,-6.07%,
c1ccc2occc2c1,,31.7 µM (active)
CCC(=O)OC/C=C(\C)CCC=C(C)C,-6.19%,
Nc1ccc2c(S(=O)(=O)O)cccc2c1S(=O)(=O)O,-10.1% [at 53 µM],
CC(C)(C)c1cc(CCC(=O)OCCSCCOC(=O)CCc2cc(C(C)(C)C)c(O)c(C(C)(C)C)c2)cc(C(C)(C)C)c1O,-15.1% [at 53 µM],
C/C(=C\c1ccc(C(=O)O)cc1)c1ccc2c(c1)C(C)(C)CCC2(C)C,-11% [at 53 µM],
CCCCCCCCCCCC(=O)Cl,-17.5%,
CCn1c2ccccc2c2ccccc21,-9.77%,
CCCCCCCCCCCCN1CCCC1=O,-12.1%,
NC(=O)c1ccccc1Cl,-11.8%,

# Target: Cytochrome P450 2C19 (Homo sapiens) (UniProt P33261)
# Assay: Cytochrome P450 Family 2 Subfamily C Member 19 (CYP2C19) small molecule antagonists: luciferase reporter qHTS assay (AID 1671197); further: nearly all actives have a fitted effect of over 65% in size
# Settings: P450-Glo CYP2C19 enzyme, luciferin luminescence, 1 h; series mostly up to 115 µM; activity change, negative = inhibition: at the top concentration
# Procedure, shortened: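 Inhibition of CYP2C19 was scored from loss of luminescence in a P450-Glo proluciferin substrate assay, NADPH-started and run 1 h at 37C, with ketoconazole as positive control.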
# Chain of Cytochrome P450 2C19 (Homo sapiens) (P33261 whole entry, looked up): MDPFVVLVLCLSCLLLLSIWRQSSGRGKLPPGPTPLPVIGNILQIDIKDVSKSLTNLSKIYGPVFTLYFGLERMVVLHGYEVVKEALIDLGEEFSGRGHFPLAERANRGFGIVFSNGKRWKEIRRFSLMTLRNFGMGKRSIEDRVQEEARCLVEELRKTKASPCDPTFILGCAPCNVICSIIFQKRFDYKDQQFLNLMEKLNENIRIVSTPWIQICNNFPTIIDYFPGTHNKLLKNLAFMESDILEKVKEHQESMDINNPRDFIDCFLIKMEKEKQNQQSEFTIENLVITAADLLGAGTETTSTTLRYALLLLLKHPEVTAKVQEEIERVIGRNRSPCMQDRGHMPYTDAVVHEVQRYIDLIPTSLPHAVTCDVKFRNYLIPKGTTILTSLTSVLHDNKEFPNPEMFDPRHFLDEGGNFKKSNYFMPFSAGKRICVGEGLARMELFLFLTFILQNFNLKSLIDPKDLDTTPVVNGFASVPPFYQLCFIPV
Structure (SMILES),"activity change, negative = inhibition",Potency
CN1CC[C@H](c2c(O)cc(O)c3c(=O)cc(-c4ccccc4Cl)oc23)[C@H](O)C1,-5.48% [at 52.9 µM],
Cc1ccc(N=Nc2c(O)ccc3ccccc23)c(C)c1,,12.3 µM (active)
Nc1ccc(F)c([N+](=O)[O-])c1,,89.4 µM (active)
Cc1cccc(C)c1C,-11.7%,
CCOc1nc(F)cc2nc(S(=O)(=O)Nc3c(Cl)cccc3C(=O)OC)nn12,4.93%,

# Target: Cytochrome P450 2C9 (Homo sapiens) (UniProt P11712)
# Assay: Cytochrome P450 Family 2 Subfamily C Member 9 (CYP2C9) small molecule antagonists: luciferase reporter qHTS assay (AID 1671198); further: nearly all actives have a fitted effect of over 50% in size
# Settings: P450-Glo CYP2C9 enzyme assay, luciferin luminescence; series mostly up to 115 µM; activity change, negative = inhibition: at the top concentration
# Procedure, shortened: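 P450-Glo proluciferin substrate with CYP2C9 enzyme; 10 min RT preincubation, then NADPH regeneration 1 h at 37C; luciferin detection reagent 20 min RT, luminescence in relative luminescence units.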
# Chain of Cytochrome P450 2C9 (Homo sapiens) (P11712 whole entry, looked up): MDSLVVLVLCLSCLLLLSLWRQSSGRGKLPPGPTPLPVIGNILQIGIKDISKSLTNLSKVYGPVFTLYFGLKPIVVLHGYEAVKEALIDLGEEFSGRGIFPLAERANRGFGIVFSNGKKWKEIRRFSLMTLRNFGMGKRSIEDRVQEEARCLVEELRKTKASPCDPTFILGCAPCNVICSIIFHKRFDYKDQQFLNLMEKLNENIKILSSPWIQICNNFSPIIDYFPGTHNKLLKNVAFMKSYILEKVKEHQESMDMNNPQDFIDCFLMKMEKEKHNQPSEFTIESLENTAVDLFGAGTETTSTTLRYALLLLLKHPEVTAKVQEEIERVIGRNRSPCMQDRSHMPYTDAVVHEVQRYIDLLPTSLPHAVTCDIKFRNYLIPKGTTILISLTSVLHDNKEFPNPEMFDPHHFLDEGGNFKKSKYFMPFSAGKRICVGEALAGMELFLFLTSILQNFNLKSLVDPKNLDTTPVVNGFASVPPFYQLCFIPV
Structure (SMILES),"activity change, negative = inhibition",Potency
Cc1ccc2n[nH]nc2c1,10.4%,
CC(C=O)c1ccccc1 (stereo not given),,35.6 µM (active)
O=C(CCCCCCCCc1cccnc1)N1CCC(C=C(c2ccccc2)c2ccccc2)CC1,,0.633 µM (active)
C=CC(=O)OCC(Br)CBr (stereo not given),-9.82%,
O=C1OCc2ccccc21,-0.875%,
Oc1cccc2c(O)cccc12,,22.4 µM (active)
CCN(CC)c1ccc(C=O)c(O)c1,38.2%,
Cc1ccc(C=O)cc1,6.03% [at 53 µM],
COCCC(=O)OC,-0.261%,
Nc1cc([N+](=O)[O-])ccc1Cl,25%,
CC/C=C(\C)C=O,-7.07%,
CCOC=C(C(=O)OCC)C(=O)OCC,-12.1%,
N#Cc1nc(Cl)c(Cl)c(Cl)c1Cl,,79.6 µM (active)
Oc1ccc2c(c1)CCC2,-8.56%,
c1ccc(-c2nc3ccccc3[nH]2)cc1,,35.6 µM (active)
CC1=CC[C@@H](C(C)(C)O)CC1,-5.48%,
Cc1ccc(C2OC[C@@H]3OC(c4ccc(C)cc4)O[C@H]([C@H](O)CO)[C@@H]3O2)cc1 (stereo not given in full),-3.83%,
Cc1cccc(C)c1C,-6.97%,
CC(CC(C)(C)C)CC(C)(C)CC(C)(C)C (stereo not given),2.85% [at 53 µM],
Brc1cc(Br)cc(Br)c1,-10.3%,
c1ccc2occc2c1,,35.6 µM (active)
CCC(=O)OC/C=C(\C)CCC=C(C)C,-15.3%,
CC(C)(C)c1cc(CCC(=O)OCCSCCOC(=O)CCc2cc(C(C)(C)C)c(O)c(C(C)(C)C)c2)cc(C(C)(C)C)c1O,,2.19 µM (active)
C/C(=C\c1ccc(C(=O)O)cc1)c1ccc2c(c1)C(C)(C)CCC2(C)C,0.287% [at 53 µM],
CCCCCCCCCCCCN1CCCC1=O,,31.7 µM (active)
NC(=O)c1ccccc1Cl,-32%,

# Target: Cytochrome P450 1A2 (Homo sapiens) (UniProt P05177)
# Assay: Cytochrome P450 Family 1 Subfamily A Member 2 (CYP1A2) small molecule antagonists: luciferase reporter qHTS assay (AID 1671199); further: nearly all actives have a fitted effect of over 50% in size
# Settings: P450-Glo CYP1A2 enzyme, luciferin luminescence, 1 h; series mostly up to 115 µM; activity change, negative = inhibition: at the top concentration
# Procedure, shortened: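 Read-out is luminescence from luciferin detection reagent (20 min) proportional to CYP1A2 activity; compounds in DMSO preincubated 10 min with enzyme and proluciferin substrate, then NADPH regeneration solution, 1 h, room temperature.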
# Chain of Cytochrome P450 1A2 (Homo sapiens) (P05177 whole entry, looked up): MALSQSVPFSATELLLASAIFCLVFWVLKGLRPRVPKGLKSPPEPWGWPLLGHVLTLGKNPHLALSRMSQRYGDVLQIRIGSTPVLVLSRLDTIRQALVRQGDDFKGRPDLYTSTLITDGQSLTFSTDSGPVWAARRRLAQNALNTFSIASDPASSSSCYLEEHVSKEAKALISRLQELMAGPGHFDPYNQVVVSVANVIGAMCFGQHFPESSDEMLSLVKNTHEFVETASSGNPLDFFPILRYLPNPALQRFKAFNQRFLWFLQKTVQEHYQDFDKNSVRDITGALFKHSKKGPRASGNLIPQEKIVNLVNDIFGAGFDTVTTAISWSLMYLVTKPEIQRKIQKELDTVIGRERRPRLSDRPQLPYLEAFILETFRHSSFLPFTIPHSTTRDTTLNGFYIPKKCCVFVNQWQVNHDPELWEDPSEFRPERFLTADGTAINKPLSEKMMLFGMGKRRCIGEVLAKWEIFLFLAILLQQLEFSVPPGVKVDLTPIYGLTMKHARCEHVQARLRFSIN
Structure (SMILES),Potency,"activity change, negative = inhibition"
Cc1cccc2c1ccc1ccccc12,6.33 µM (active),
CCc1cccc(C)c1N(C(=O)CS(=O)(=O)O)C(C)COC (stereo not given),,-2.13%
O=C1c2ccccc2C(=O)c2c(Cl)cccc21,0.0473 µM (active),
O=C1OCc2ccccc21,,-23.1%
Oc1cccc2c(O)cccc12,22.4 µM (active),
CCN(CC)c1ccc(C=O)c(O)c1,17.8 µM (active),
Cc1ccc(C=O)cc1,,-6.07% [at 53 µM]
COCCC(=O)OC,,-19.2%
CC/C=C(\C)C=O,39.9 µM (active),
Cc1ccc(N=Nc2c(O)ccc3ccccc23)c(C)c1,3.47 µM (active),
O=C(Cl)c1ccc(Cl)cc1Cl,63.3 µM (active),
N#Cc1nc(Cl)c(Cl)c(Cl)c1Cl,5.03 µM (active),
c1ccc(-c2nc3ccccc3[nH]2)cc1,7.1 µM (active),
Cc1cc(C)c(O)c(C(C)(C)C)c1,31.7 µM (active),
CC1=CC[C@@H](C(C)(C)O)CC1,,-12.7%
CC(c1cc(C(C)(C)C)cc(C(C)(C)C)c1O)c1cc(C(C)(C)C)cc(C(C)(C)C)c1O,,-17.4%
Cc1ccc(C2OC[C@@H]3OC(c4ccc(C)cc4)O[C@H]([C@H](O)CO)[C@@H]3O2)cc1 (stereo not given in full),,-6.27%
CC(CC(C)(C)C)CC(C)(C)CC(C)(C)C (stereo not given),,7.48% [at 53 µM]
CCOc1nc(F)cc2nc(S(=O)(=O)Nc3c(Cl)cccc3C(=O)OC)nn12,,12.2%
Nc1ccc2c(S(=O)(=O)O)cccc2c1S(=O)(=O)O,,-7.99% [at 53 µM]
CC(C)(C)c1cc(CCC(=O)OCCSCCOC(=O)CCc2cc(C(C)(C)C)c(O)c(C(C)(C)C)c2)cc(C(C)(C)C)c1O,,-12.8% [at 53 µM]
C/C(=C\c1ccc(C(=O)O)cc1)c1ccc2c(c1)C(C)(C)CCC2(C)C,,-11.9% [at 53 µM]
CCCCCCCCCCCC(=O)Cl,,-8.17%
CCn1c2ccccc2c2ccccc21,3.99 µM (active),
NC(=O)c1ccccc1Cl,,-28.6%
